# Results: article PMC7862700, “An all-to-all approach to the identification of sequence-specific readers for epigenetic DNA modifications on cytosine”
# Experiments:
# Assay in all cases: DAPPL (digital affinity profiling via proximity ligation, sequencing); 10 mM Tris-HCl pH 7.5, 50 mM NaCl, 1 mM DTT, 4% glycerol, room temperature, 30 min; GST-TFs on glutathione beads, 16-mer random dsDNA library, 0.1% formaldehyde crosslink after washing; high values mean tight binding
# FEV = biological target: T1, FEV (Homo sapiens, UniProt Q99581 1-238); conditions: protein: recombinant; tags: N-terminal GST; dsDNA, one strand shown
# T1 sequence: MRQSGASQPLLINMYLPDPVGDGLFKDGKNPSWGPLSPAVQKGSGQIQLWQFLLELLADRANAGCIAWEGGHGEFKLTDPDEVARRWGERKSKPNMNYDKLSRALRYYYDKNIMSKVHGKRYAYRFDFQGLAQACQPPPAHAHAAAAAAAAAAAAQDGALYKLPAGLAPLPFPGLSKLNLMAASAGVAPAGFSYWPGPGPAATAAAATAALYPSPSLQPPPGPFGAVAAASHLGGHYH
# Summary of the method: (§1)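 Binding signal is each hexamer's read frequency for a factor divided by its frequency in the tag-only sample. The factors were GST-fused human transcription factors from yeast, captured on glutathione beads, DNA-barcoded and pooled with that sample. Pools were incubated with 200 nmole of a random double-stranded 16-mer DNA library in Tris/NaCl/DTT/glycerol buffer at room temperature for 30 min, then washed, crosslinked with 0.1% formaldehyde, proximity-ligated with BsaI/T4 ligase (1 h, 37 °C), PCR-amplified and sequenced on an Illumina NextSeq500.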
# ETV5 = ETV5 (Homo sapiens, UniProt P41161 1-510); conditions: protein: recombinant; tags: N-terminal GST; dsDNA, one strand shown
# ETV5, sequence (P41161 whole entry): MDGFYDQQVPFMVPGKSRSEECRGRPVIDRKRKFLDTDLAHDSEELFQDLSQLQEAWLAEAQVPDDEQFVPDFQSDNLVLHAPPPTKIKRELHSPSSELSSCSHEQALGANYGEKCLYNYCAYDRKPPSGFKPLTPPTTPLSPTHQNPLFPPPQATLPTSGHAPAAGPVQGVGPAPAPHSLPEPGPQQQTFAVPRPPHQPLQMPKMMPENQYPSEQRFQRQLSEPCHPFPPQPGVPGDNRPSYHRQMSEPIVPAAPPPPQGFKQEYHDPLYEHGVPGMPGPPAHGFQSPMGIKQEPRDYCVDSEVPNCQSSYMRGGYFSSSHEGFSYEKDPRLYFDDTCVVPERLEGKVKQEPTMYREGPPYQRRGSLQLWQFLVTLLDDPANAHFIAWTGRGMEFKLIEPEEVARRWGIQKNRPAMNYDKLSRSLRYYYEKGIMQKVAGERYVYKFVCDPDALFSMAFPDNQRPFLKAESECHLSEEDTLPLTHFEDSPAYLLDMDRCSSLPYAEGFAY
# Summary of the method: as §1
# HSF1 = HSF1 (Homo sapiens, UniProt Q00613 1-529); conditions: protein: recombinant; tags: N-terminal GST; chain copies: 3; dsDNA, one strand shown
# HSF1, sequence (Q00613 whole entry): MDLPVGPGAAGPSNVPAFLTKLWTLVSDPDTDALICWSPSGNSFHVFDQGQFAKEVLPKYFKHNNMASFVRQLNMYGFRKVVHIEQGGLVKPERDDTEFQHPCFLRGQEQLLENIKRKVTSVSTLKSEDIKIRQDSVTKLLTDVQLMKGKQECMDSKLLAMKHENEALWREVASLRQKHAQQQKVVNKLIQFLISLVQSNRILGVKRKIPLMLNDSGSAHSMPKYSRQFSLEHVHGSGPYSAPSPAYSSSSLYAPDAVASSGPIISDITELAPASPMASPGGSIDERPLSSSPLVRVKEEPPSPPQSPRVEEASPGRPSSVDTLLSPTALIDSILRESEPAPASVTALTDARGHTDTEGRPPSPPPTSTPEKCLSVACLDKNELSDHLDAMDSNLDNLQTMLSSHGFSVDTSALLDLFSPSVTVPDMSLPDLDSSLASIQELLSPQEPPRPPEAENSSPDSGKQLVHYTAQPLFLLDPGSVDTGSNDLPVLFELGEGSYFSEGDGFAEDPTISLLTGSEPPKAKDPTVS
# Summary of the method: as §1
# SPIC = biological target: T2, SPIC (Homo sapiens, UniProt Q8N5J4 1-248); conditions: protein: recombinant; tags: N-terminal GST; dsDNA, one strand shown
# T2 sequence: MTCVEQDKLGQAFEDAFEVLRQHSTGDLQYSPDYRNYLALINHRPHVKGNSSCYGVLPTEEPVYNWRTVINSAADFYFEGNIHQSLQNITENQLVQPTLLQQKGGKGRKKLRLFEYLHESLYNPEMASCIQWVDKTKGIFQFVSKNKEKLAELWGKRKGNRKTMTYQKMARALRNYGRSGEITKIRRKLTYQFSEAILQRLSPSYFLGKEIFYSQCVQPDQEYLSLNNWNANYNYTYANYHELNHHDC
# Summary of the method: as §1
# ELF4 = ELF4 (Homo sapiens, UniProt Q99607 1-663); conditions: protein: recombinant; tags: N-terminal GST; dsDNA, one strand shown
# ELF4, sequence (Q99607 whole entry): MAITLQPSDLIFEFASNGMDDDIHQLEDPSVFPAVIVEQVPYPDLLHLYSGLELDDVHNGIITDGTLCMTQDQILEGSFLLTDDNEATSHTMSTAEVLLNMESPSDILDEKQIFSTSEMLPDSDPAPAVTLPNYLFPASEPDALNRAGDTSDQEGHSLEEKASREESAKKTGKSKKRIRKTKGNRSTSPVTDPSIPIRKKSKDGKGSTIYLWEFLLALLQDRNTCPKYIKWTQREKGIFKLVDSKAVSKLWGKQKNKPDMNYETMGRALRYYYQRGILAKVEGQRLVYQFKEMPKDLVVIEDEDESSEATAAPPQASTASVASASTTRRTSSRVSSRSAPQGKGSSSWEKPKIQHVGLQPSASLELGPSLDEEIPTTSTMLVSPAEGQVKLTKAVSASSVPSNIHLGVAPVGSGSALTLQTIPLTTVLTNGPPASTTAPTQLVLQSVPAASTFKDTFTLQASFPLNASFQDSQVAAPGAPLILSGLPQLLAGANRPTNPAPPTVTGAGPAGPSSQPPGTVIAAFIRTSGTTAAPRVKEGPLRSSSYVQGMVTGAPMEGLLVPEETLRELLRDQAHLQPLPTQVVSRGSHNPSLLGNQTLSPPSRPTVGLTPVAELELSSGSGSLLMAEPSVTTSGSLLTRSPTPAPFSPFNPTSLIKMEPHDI
# Summary of the method: as §1
# ETV2 = biological target: T3, ETV2 (Homo sapiens, UniProt O00321 1-342); conditions: protein: recombinant; tags: N-terminal GST; dsDNA, one strand shown
# T3 sequence: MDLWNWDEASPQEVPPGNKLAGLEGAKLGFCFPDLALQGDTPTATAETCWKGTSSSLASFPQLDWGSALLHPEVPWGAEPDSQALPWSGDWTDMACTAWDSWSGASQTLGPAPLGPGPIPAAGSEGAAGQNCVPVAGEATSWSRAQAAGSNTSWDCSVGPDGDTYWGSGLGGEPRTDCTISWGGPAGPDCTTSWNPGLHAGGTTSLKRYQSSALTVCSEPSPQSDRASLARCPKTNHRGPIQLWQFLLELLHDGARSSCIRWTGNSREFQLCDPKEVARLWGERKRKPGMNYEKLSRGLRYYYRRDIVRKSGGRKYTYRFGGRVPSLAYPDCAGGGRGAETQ
# Summary of the method: as §1
# ELF3 = biological target: T4, ELF3 (Homo sapiens, UniProt P78545 1-371); conditions: protein: recombinant; tags: N-terminal GST; dsDNA, one strand shown
# T4 sequence: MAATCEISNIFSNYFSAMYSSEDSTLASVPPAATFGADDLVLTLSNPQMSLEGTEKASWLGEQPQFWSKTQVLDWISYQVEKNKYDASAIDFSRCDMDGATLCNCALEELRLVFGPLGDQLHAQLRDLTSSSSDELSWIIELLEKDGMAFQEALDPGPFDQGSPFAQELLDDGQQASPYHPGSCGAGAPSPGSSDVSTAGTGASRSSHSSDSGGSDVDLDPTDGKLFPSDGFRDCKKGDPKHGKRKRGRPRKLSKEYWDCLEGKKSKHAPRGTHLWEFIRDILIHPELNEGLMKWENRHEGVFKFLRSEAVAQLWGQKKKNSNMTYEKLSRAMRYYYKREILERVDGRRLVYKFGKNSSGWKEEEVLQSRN
# Summary of the method: as §1
# ETV1 = ETV1 (Homo sapiens, UniProt P50549 1-477); conditions: protein: recombinant; tags: N-terminal GST; dsDNA, one strand shown
# ETV1, sequence (P50549 whole entry): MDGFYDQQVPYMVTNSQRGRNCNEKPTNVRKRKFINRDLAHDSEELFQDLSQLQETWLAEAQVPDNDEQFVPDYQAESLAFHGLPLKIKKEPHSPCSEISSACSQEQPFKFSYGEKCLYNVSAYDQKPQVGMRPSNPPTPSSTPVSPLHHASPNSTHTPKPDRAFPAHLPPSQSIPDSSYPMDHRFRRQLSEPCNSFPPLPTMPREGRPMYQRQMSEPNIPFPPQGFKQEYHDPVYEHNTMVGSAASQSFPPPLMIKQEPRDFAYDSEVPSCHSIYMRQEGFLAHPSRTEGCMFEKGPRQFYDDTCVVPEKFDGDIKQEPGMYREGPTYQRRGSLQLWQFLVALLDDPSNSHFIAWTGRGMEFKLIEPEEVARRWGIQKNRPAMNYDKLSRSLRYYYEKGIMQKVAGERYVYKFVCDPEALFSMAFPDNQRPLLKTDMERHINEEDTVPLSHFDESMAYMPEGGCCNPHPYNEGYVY
# Summary of the method: as §1
# ERF = biological target: T5, ERF (Homo sapiens, UniProt P50548 1-548); conditions: protein: recombinant; tags: N-terminal GST; dsDNA, one strand shown
# T5 sequence: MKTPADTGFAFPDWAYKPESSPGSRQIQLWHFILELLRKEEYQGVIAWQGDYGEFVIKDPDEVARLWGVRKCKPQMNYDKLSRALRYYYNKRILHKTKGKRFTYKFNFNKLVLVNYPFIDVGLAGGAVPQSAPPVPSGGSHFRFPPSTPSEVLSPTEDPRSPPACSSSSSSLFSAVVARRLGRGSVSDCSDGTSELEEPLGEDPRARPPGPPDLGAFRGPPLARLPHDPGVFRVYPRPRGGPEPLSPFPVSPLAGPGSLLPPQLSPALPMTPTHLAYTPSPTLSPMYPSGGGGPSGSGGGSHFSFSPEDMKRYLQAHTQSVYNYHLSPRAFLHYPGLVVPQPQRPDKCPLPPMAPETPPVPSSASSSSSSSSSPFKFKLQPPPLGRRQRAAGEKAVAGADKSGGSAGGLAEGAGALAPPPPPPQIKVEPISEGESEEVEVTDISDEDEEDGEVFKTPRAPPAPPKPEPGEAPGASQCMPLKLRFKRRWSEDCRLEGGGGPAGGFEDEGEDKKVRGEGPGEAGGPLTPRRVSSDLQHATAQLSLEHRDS
# Summary of the method: as §1
# ETV3L = biological target: T6, ETV3L (Homo sapiens, UniProt Q6ZN32 1-361); conditions: protein: recombinant; tags: N-terminal GST; dsDNA, one strand shown
# T6 sequence: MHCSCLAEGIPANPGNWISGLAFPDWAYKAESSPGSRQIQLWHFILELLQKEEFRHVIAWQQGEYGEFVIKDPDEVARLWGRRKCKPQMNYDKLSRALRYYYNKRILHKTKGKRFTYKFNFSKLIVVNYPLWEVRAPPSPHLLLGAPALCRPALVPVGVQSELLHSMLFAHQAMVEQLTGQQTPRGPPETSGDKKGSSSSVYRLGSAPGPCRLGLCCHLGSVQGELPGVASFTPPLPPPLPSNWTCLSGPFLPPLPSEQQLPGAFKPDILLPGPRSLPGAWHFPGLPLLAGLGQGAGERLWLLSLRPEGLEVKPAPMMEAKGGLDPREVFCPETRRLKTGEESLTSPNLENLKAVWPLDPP
# Summary of the method: as §1
# ETS2 = biological target: T7, ETS2 (Homo sapiens, UniProt P15036 1-469); conditions: protein: recombinant; tags: N-terminal GST; dsDNA, one strand shown
# T7 sequence: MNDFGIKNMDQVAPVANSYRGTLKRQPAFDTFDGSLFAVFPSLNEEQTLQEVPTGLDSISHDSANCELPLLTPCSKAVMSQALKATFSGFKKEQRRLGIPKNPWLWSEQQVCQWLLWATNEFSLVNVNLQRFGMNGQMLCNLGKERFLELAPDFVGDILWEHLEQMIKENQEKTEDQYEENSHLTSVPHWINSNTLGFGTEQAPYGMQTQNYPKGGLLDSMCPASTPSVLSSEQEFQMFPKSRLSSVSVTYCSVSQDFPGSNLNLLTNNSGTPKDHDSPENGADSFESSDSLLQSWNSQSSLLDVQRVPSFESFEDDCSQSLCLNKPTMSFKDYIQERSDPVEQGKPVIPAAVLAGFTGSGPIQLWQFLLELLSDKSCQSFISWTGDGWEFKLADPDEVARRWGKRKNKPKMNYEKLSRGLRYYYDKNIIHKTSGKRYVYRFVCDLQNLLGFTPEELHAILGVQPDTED
# Summary of the method: as §1
# SPDEF = biological target: T8, SPDEF (Homo sapiens, UniProt O95238 1-335); conditions: protein: recombinant; tags: N-terminal GST; dsDNA, one strand shown
# T8 sequence: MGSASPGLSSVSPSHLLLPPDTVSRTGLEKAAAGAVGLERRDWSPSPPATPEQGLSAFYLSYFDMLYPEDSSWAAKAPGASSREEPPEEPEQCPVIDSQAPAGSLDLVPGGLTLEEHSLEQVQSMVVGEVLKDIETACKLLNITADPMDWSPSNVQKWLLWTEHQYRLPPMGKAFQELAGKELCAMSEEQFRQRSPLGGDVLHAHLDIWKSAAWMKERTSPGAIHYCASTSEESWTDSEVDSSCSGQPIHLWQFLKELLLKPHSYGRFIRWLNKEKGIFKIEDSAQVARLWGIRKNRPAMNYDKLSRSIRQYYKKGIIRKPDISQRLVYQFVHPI
# Summary of the method: as §1
# ETV7 = biological target: T9, ETV7 (Homo sapiens, UniProt Q9Y603 1-341); conditions: protein: recombinant; tags: N-terminal GST; dsDNA, one strand shown
# T9 sequence: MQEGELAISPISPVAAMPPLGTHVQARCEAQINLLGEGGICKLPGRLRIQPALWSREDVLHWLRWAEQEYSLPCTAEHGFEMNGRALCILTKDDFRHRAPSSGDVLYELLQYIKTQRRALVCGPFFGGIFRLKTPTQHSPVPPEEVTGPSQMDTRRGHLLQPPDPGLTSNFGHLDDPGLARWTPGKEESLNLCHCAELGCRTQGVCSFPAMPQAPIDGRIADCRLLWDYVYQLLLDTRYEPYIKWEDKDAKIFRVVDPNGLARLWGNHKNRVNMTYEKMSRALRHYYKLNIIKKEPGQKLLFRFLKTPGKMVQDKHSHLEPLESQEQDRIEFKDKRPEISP
# Summary of the method: as §1
# ELF5 = biological target: T10, ELF5 (Homo sapiens, UniProt Q9UKW6-2 1-255); conditions: protein: recombinant; tags: N-terminal GST; dsDNA, one strand shown
# T10 sequence: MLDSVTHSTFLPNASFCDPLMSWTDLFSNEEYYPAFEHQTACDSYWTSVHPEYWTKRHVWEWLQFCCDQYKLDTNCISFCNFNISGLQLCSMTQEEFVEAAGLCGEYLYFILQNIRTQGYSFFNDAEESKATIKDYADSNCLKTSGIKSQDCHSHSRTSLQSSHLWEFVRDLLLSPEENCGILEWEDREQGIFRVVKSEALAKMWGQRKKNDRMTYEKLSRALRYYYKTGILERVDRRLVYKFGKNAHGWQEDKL
# Summary of the method: as §1
# ETV3 = biological target: T11, ETV3 (Homo sapiens, UniProt P41162-2 1-143); conditions: protein: recombinant; tags: N-terminal GST; dsDNA, one strand shown
# T11 sequence: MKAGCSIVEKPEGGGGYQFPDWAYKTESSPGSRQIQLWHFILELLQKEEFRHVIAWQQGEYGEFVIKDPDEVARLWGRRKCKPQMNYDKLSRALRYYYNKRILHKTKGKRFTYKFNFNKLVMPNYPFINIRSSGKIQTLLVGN
# Summary of the method: as §1
# ETV6 = ETV6 (Homo sapiens, UniProt P41212 1-452); conditions: protein: recombinant; tags: N-terminal GST; dsDNA, one strand shown
# ETV6, sequence (P41212 whole entry): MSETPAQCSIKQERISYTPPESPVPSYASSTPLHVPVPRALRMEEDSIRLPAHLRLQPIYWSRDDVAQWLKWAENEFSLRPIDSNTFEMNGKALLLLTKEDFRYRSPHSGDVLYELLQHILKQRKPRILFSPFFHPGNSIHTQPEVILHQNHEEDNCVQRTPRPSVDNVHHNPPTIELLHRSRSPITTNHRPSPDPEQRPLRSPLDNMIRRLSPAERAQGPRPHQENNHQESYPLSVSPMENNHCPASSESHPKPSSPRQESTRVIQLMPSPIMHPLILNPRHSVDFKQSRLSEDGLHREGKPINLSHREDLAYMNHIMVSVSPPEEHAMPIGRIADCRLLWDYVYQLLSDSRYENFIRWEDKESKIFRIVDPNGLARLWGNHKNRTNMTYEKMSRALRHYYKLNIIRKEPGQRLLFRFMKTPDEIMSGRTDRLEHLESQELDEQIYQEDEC
# Summary of the method: as §1
sequence,measurement,setting,value
GCTCTG,binding signal,FEV,"1.25 fold enrichment (6-mer frequency, TF over GST control)"
same,binding signal,ETV5,"1.15 fold enrichment (6-mer frequency, TF over GST control)"
same,binding signal,HSF1,"1.08 fold enrichment (6-mer frequency, TF over GST control)"
same,binding signal,SPIC,"1.18 fold enrichment (6-mer frequency, TF over GST control)"
same,binding signal,ELF4,"1.17 fold enrichment (6-mer frequency, TF over GST control)"
same,binding signal,ETV2,"1 fold enrichment (6-mer frequency, TF over GST control)"
same,binding signal,ELF3,"1.04 fold enrichment (6-mer frequency, TF over GST control)"
same,binding signal,ETV1,"1.28 fold enrichment (6-mer frequency, TF over GST control)"
same,binding signal,ERF,"1.03 fold enrichment (6-mer frequency, TF over GST control)"
same,binding signal,ETV3L,"1.23 fold enrichment (6-mer frequency, TF over GST control)"
same,binding signal,ETS2,"1.12 fold enrichment (6-mer frequency, TF over GST control)"
same,binding signal,SPDEF,"1.06 fold enrichment (6-mer frequency, TF over GST control)"
same,binding signal,ETV7,"1.17 fold enrichment (6-mer frequency, TF over GST control)"
same,binding signal,ELF5,"1.02 fold enrichment (6-mer frequency, TF over GST control)"
same,binding signal,ETV3,"1.17 fold enrichment (6-mer frequency, TF over GST control)"
same,binding signal,ETV6,"1.17 fold enrichment (6-mer frequency, TF over GST control)"
